Source: paper PMC7862700, “An all-to-all approach to the identification of sequence-specific readers for epigenetic DNA modifications on cytosine”

What was measured:
Test in all cases: DAPPL (digital affinity profiling via proximity ligation, sequencing); 10 mM Tris-HCl pH 7.5, 50 mM NaCl, 1 mM DTT, 4% glycerol, room temperature, 30 min; GST-TFs on glutathione beads, 16-mer random dsDNA library, 0.1% formaldehyde crosslink after washing; high values mean tight binding
[1] = molecular target: T1, FEV (Homo sapiens, UniProt Q99581 1-238); conditions: protein: recombinant; tags: N-terminal GST; dsDNA, one strand shown
T1 sequence: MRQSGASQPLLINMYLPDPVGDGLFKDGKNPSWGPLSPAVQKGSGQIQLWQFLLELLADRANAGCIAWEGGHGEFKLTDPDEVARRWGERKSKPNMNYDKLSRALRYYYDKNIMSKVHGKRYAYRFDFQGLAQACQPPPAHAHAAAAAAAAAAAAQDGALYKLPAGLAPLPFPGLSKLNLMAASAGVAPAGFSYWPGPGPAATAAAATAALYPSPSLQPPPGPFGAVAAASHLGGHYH
Outline: (§1)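 Human transcription factors were made in yeast as GST fusions, captured on glutathione beads and barcoded with DNA. With a tag-only sample included, the pool was incubated with 200 nmole of a random double-stranded 16-mer DNA library in Tris/NaCl/DTT/glycerol buffer at room temperature for 30 min, then crosslinked with 0.1% formaldehyde after washing, ligated by proximity, amplified and sequenced. For binding signal, each hexamer's read frequency for a factor is divided by its frequency for the tag-only sample.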

[2] = molecular target: ETV5 (Homo sapiens, UniProt P41161 1-510); conditions: protein: recombinant; tags: N-terminal GST; dsDNA, one strand shown
Sequence of ETV5 (P41161 whole entry): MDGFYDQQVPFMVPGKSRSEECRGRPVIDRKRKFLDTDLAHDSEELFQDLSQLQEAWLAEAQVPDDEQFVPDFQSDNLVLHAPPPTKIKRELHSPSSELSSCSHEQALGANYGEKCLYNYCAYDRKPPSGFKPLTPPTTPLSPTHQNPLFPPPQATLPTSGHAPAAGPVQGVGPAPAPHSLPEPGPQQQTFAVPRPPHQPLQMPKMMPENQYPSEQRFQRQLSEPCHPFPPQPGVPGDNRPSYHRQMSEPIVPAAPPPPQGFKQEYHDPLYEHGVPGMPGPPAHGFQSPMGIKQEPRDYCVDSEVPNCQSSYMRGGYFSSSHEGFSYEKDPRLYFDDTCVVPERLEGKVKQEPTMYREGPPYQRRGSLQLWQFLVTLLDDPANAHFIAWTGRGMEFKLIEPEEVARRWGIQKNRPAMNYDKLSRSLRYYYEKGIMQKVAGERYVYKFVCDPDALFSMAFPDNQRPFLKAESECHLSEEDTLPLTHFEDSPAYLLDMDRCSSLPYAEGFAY
Outline: as §1

[3] = molecular target: HSF1 (Homo sapiens, UniProt Q00613 1-529); conditions: protein: recombinant; tags: N-terminal GST; chain copies: 3; dsDNA, one strand shown
Sequence of HSF1 (Q00613 whole entry): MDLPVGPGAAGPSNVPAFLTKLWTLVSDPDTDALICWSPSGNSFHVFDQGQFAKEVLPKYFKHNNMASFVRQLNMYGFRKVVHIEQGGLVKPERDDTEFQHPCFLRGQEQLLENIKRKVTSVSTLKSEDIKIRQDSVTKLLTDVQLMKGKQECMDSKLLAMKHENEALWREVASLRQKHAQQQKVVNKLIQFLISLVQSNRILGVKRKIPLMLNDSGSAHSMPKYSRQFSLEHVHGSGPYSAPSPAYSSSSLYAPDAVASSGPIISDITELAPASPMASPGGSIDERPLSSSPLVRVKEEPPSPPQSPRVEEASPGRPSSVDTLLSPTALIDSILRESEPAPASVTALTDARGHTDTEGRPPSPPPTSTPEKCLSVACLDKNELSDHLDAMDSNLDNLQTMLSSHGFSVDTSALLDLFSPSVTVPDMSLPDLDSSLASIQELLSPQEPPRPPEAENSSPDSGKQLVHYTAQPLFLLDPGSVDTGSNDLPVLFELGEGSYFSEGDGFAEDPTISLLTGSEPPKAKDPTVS
Outline: as §1

[4] = molecular target: T2, SPIC (Homo sapiens, UniProt Q8N5J4 1-248); conditions: protein: recombinant; tags: N-terminal GST; dsDNA, one strand shown
T2 sequence: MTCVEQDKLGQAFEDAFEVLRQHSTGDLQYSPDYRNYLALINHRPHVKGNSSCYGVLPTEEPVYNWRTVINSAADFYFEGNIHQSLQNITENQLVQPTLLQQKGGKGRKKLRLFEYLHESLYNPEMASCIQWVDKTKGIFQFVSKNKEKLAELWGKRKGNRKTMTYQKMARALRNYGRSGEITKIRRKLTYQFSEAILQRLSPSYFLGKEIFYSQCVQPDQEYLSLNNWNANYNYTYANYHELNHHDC
Outline: as §1

[5] = molecular target: ELF4 (Homo sapiens, UniProt Q99607 1-663); conditions: protein: recombinant; tags: N-terminal GST; dsDNA, one strand shown
Sequence of ELF4 (Q99607 whole entry): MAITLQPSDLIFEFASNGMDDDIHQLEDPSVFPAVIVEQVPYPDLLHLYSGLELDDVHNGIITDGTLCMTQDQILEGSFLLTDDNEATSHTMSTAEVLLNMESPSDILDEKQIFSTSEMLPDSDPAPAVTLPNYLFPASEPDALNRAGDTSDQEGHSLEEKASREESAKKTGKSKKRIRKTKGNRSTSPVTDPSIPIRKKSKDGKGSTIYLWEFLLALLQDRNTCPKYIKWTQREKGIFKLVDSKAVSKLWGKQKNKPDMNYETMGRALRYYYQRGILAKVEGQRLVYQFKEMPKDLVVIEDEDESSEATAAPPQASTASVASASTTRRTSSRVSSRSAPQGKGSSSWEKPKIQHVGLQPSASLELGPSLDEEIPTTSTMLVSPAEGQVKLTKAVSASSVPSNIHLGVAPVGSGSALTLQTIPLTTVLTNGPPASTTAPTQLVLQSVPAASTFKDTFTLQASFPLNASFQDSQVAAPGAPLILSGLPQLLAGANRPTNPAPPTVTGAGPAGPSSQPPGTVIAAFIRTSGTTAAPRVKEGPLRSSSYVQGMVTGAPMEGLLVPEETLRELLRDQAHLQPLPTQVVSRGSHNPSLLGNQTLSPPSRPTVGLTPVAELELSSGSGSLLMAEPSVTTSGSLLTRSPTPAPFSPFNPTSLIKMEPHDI
Outline: as §1

[6] = molecular target: T3, ELK4 (Homo sapiens, UniProt P28324-2 1-405); conditions: protein: recombinant; tags: N-terminal GST; dsDNA, one strand shown
T3 sequence: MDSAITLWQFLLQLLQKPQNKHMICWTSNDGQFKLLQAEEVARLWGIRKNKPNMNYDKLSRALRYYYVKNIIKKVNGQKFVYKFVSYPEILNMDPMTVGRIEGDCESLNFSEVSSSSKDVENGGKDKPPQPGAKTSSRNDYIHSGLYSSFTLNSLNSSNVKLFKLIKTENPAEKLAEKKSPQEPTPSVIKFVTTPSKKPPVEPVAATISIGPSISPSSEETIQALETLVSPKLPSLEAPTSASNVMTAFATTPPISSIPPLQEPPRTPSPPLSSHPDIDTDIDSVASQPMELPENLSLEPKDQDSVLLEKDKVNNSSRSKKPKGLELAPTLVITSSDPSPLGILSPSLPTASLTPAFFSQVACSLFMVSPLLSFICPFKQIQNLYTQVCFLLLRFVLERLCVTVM
Outline: as §1

[7] = molecular target: T4, ETV2 (Homo sapiens, UniProt O00321 1-342); conditions: protein: recombinant; tags: N-terminal GST; dsDNA, one strand shown
T4 sequence: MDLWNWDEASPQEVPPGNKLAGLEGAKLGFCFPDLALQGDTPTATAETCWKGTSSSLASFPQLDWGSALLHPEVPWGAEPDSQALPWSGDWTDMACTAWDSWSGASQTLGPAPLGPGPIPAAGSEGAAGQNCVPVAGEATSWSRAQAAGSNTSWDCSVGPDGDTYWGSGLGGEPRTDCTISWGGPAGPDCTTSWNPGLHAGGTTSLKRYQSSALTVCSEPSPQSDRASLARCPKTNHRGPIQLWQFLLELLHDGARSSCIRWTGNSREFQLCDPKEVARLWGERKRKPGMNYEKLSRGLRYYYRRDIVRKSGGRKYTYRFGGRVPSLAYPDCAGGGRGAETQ
Outline: as §1

[8] = molecular target: T5, ELF3 (Homo sapiens, UniProt P78545 1-371); conditions: protein: recombinant; tags: N-terminal GST; dsDNA, one strand shown
T5 sequence: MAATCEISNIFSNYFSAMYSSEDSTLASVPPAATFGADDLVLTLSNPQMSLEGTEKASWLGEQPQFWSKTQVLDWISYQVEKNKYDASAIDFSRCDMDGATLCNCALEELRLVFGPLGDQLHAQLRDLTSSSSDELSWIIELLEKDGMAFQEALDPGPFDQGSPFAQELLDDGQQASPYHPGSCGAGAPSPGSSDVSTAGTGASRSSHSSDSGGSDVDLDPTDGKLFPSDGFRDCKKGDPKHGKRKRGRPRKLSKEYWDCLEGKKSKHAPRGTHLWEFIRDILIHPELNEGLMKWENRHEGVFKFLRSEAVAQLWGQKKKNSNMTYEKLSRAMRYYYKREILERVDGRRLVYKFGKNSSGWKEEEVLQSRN
Outline: as §1

[9] = molecular target: CRX (Homo sapiens, UniProt O43186 1-299); conditions: protein: recombinant; tags: N-terminal GST; dsDNA, one strand shown
Sequence of CRX (O43186 whole entry): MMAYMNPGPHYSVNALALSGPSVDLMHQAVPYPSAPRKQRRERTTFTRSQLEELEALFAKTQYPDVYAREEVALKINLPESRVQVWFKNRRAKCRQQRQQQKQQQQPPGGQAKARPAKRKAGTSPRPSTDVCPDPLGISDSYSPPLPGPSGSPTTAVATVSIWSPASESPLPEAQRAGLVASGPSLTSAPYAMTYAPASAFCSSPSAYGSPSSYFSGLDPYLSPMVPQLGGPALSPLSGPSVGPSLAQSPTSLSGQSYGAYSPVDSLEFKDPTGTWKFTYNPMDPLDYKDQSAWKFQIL
Outline: as §1

[10] = molecular target: ETV1 (Homo sapiens, UniProt P50549 1-477); conditions: protein: recombinant; tags: N-terminal GST; dsDNA, one strand shown
Sequence of ETV1 (P50549 whole entry): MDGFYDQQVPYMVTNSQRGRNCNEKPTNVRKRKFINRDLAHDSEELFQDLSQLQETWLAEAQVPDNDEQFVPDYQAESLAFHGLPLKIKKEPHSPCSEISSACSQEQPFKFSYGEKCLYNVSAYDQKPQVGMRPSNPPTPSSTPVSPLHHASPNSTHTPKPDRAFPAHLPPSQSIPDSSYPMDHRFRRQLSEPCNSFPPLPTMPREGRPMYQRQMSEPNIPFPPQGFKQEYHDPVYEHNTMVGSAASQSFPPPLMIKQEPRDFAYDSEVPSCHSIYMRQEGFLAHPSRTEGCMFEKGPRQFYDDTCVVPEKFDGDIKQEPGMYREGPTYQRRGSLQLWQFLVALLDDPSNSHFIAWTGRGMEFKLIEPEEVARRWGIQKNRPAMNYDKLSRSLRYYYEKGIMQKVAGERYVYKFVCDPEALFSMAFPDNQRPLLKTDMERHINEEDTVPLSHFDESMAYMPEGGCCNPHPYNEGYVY
Outline: as §1

[11] = molecular target: T6, ERF (Homo sapiens, UniProt P50548 1-548); conditions: protein: recombinant; tags: N-terminal GST; dsDNA, one strand shown
T6 sequence: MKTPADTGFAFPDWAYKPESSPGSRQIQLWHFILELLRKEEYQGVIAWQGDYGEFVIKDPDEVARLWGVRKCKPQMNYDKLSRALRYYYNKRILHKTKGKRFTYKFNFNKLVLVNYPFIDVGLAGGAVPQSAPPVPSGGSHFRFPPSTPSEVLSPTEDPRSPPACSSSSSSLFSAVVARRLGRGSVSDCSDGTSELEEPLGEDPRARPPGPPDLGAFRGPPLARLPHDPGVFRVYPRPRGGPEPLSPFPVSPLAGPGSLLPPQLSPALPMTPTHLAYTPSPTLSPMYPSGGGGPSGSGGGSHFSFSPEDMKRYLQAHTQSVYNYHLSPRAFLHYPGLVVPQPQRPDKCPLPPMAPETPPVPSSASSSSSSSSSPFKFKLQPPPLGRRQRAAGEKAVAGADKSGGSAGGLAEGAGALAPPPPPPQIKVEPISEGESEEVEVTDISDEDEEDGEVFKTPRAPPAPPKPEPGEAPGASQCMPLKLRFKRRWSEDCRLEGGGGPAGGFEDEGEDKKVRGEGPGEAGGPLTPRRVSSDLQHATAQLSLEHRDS
Outline: as §1

[12] = molecular target: T7, ETV3L (Homo sapiens, UniProt Q6ZN32 1-361); conditions: protein: recombinant; tags: N-terminal GST; dsDNA, one strand shown
T7 sequence: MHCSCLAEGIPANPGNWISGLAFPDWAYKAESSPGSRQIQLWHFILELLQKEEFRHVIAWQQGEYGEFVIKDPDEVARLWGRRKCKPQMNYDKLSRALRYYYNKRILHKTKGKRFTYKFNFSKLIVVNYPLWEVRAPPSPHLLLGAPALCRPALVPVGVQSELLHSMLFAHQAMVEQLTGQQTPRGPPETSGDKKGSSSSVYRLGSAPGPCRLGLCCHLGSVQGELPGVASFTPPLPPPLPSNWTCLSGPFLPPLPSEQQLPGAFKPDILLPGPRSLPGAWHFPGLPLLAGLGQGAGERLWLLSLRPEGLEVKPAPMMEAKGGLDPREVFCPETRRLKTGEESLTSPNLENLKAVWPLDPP
Outline: as §1

[13] = molecular target: T8, ETS2 (Homo sapiens, UniProt P15036 1-469); conditions: protein: recombinant; tags: N-terminal GST; dsDNA, one strand shown
T8 sequence: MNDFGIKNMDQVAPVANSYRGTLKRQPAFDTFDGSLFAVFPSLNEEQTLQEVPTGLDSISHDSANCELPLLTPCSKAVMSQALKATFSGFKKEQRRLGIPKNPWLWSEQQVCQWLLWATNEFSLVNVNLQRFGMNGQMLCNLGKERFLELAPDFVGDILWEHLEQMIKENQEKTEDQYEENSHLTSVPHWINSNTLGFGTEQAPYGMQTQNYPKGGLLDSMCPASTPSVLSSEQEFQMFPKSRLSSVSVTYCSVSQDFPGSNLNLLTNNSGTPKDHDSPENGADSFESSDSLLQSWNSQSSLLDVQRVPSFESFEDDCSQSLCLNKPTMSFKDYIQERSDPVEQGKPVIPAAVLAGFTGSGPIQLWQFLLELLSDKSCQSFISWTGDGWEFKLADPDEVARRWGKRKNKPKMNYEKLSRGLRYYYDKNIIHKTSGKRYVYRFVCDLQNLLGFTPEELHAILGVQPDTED
Outline: as §1

[14] = molecular target: T9, SPDEF (Homo sapiens, UniProt O95238 1-335); conditions: protein: recombinant; tags: N-terminal GST; dsDNA, one strand shown
T9 sequence: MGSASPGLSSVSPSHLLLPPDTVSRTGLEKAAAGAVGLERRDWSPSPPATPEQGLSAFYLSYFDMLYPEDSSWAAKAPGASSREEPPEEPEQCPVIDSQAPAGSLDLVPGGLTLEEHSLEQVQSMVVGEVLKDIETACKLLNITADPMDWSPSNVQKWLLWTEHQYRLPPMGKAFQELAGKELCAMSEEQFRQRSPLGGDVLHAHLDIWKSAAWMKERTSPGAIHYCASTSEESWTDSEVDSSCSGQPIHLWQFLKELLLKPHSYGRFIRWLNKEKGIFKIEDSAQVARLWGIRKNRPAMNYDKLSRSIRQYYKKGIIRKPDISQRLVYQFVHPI
Outline: as §1

[15] = molecular target: T10, ETV7 (Homo sapiens, UniProt Q9Y603 1-341); conditions: protein: recombinant; tags: N-terminal GST; dsDNA, one strand shown
T10 sequence: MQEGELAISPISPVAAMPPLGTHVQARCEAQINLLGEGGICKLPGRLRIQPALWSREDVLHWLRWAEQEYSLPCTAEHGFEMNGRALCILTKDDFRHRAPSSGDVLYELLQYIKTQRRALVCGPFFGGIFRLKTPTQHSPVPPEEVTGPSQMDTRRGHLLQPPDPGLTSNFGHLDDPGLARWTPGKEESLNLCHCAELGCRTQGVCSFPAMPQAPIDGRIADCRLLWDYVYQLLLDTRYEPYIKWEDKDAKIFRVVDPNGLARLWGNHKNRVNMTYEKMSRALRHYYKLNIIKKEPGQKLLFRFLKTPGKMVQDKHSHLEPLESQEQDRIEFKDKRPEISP
Outline: as §1

[16] = molecular target: T11, ELF5 (Homo sapiens, UniProt Q9UKW6-2 1-255); conditions: protein: recombinant; tags: N-terminal GST; dsDNA, one strand shown
T11 sequence: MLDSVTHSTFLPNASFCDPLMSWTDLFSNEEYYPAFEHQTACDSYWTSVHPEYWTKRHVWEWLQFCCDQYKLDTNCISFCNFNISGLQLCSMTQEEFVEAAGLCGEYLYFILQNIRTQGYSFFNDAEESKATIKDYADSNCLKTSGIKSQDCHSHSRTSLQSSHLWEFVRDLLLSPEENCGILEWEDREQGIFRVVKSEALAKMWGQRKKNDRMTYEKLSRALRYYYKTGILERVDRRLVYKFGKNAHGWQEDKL
Outline: as §1

[17] = molecular target: T12, ETV3 (Homo sapiens, UniProt P41162-2 1-143); conditions: protein: recombinant; tags: N-terminal GST; dsDNA, one strand shown
T12 sequence: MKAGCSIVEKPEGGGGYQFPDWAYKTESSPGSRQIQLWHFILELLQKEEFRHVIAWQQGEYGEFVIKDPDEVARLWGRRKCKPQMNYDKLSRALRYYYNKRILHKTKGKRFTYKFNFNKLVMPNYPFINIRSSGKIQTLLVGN
Outline: as §1

[18] = molecular target: ETV6 (Homo sapiens, UniProt P41212 1-452); conditions: protein: recombinant; tags: N-terminal GST; dsDNA, one strand shown
Sequence of ETV6 (P41212 whole entry): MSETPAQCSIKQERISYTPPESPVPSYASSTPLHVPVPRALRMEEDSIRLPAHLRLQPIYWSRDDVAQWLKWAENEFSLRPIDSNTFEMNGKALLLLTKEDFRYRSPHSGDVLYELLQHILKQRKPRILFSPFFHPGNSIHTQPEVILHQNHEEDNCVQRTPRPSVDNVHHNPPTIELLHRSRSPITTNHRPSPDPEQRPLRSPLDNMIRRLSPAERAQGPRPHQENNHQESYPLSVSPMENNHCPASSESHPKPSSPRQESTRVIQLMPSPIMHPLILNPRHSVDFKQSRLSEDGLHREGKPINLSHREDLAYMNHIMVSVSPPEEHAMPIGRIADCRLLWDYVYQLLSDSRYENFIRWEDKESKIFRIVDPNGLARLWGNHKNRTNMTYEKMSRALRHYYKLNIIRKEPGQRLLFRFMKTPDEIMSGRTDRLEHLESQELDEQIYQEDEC
Outline: as §1

## CCCGCC
[1]
  binding signal: 1.5 fold enrichment (6-mer frequency, TF over GST control)
[2]
  binding signal: 1.31 fold enrichment (6-mer frequency, TF over GST control)
[3]
  binding signal: 1.17 fold enrichment (6-mer frequency, TF over GST control)
[4]
  binding signal: 1.67 fold enrichment (6-mer frequency, TF over GST control)
[5]
  binding signal: 1.66 fold enrichment (6-mer frequency, TF over GST control)
[6]
  binding signal: 1.43 fold enrichment (6-mer frequency, TF over GST control)
[7]
  binding signal: 1.6 fold enrichment (6-mer frequency, TF over GST control)
[8]
  binding signal: 1.45 fold enrichment (6-mer frequency, TF over GST control)
[9]
  binding signal: 1.21 fold enrichment (6-mer frequency, TF over GST control)
[10]
  binding signal: 1.5 fold enrichment (6-mer frequency, TF over GST control)
[11]
  binding signal: 1.53 fold enrichment (6-mer frequency, TF over GST control)
[12]
  binding signal: 1.56 fold enrichment (6-mer frequency, TF over GST control)
[13]
  binding signal: 1.38 fold enrichment (6-mer frequency, TF over GST control)
[14]
  binding signal: 1.39 fold enrichment (6-mer frequency, TF over GST control)
[15]
  binding signal: 1.48 fold enrichment (6-mer frequency, TF over GST control)
[16]
  binding signal: 1.45 fold enrichment (6-mer frequency, TF over GST control)
[17]
  binding signal: 1.47 fold enrichment (6-mer frequency, TF over GST control)
[18]
  binding signal: 1.63 fold enrichment (6-mer frequency, TF over GST control)
